# Data: PubChem BioAssay AID1159580 (chemical genetic matrix, 2015)
# About 2,000 (36%) of roughly 5,500 compounds were called active. Not shown: some 18% with an inconclusive outcome. This is one part of the list. A number with no mark means an inactive call. Rule as the data show it: active = normalized growth mostly below about 0.91 (no sharp cut-off); inconclusive = no clear call, values can overlap the other calls; inactive = mostly above about 0.92.
# Experiment: chemical genetic growth profiling, strain panel (AID 1159580);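 also: tested at 20 µM; growth read once vehicle control cultures reached saturation at 30 °C; 1 = growth at the plate median or of vehicle wells; lower values mean less growth of the strain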
# Settings: growth OD
smiles,measurement,setting,value
COc1cc(O)c(C(=O)O)c(O)c1,normalized growth,"S. cerevisiae deletion strains, locus YJR075W, strain HOC1, hits give low values",1
same,normalized growth,"S. cerevisiae deletion strains, locus YKL009W, strain mrt4, hits give low values",1.01
same,normalized growth,"S. cerevisiae deletion strains, locus YKL068W, hits give low values",0.954
same,normalized growth,"S. cerevisiae deletion strains, locus YKL085W, strain MDH1 (second series), hits give low values",0.961
same,normalized growth,"S. cerevisiae deletion strains, locus YKL085W, strain MDH1, hits give low values",0.961
same,normalized growth,"S. cerevisiae deletion strains, locus YKL160W, strain elf1, hits give low values",1
same,normalized growth,"S. cerevisiae deletion strains, locus YKL190W, strain CNB1, hits give low values",1.01
same,normalized growth,"S. cerevisiae deletion strains, locus YKR001C, strain vps1, hits give low values",1.02
same,normalized growth,"S. cerevisiae deletion strains, locus YKR026C, strain gcn3, hits give low values",0.986
same,normalized growth,"S. cerevisiae deletion strains, locus YKR091W, strain srl3, hits give low values",0.991
same,normalized growth,"S. cerevisiae deletion strains, locus YLL001W, strain dnm1, hits give low values",0.981
same,normalized growth,"S. cerevisiae deletion strains, locus YLL026W, hits give low values",1
same,normalized growth,"S. cerevisiae deletion strains, locus YLL041C, strain sdh2, hits give low values",0.986
same,normalized growth,"S. cerevisiae deletion strains, locus YLR027C, strain aat2, hits give low values",0.983
same,normalized growth,"S. cerevisiae deletion strains, locus YLR039C, strain RIC1, hits give low values",1.06
same,normalized growth,"S. cerevisiae deletion strains, locus YLR058C, strain SHM2, hits give low values",1
same,normalized growth,"S. cerevisiae deletion strains, locus YLR102C, strain apc9, hits give low values",0.997
same,normalized growth,"S. cerevisiae deletion strains, locus YLR113W, strain HOG1, hits give low values",0.83 (active)
same,normalized growth,"S. cerevisiae deletion strains, locus YLR221C, strain rsa3, hits give low values",1
same,normalized growth,"S. cerevisiae deletion strains, locus YLR258W, strain gsy2, hits give low values",0.998
same,normalized growth,"S. cerevisiae deletion strains, locus YLR262C, strain YPT6 (second series), hits give low values",1.02
same,normalized growth,"S. cerevisiae deletion strains, locus YLR262C, strain YPT6, hits give low values",1.02
same,normalized growth,"S. cerevisiae deletion strains, locus YLR268W, strain sec22, hits give low values",0.995
same,normalized growth,"S. cerevisiae deletion strains, locus YLR320W, strain mms22, hits give low values",1.01
same,normalized growth,"S. cerevisiae deletion strains, locus YLR330W, strain CHS5, hits give low values",0.991
same,normalized growth,"S. cerevisiae deletion strains, locus YLR342W, strain FKS1 (second series), hits give low values",1.06
same,normalized growth,"S. cerevisiae deletion strains, locus YLR342W, strain FKS1, hits give low values",0.99
same,normalized growth,"S. cerevisiae deletion strains, locus YLR357W, strain rsc2, hits give low values",1.01
same,normalized growth,"S. cerevisiae deletion strains, locus YLR370C, strain arc18, hits give low values",0.99
same,normalized growth,"S. cerevisiae deletion strains, locus YLR371W, strain rom2, hits give low values",0.999
same,normalized growth,"S. cerevisiae deletion strains, locus YLR384C, strain iki3, hits give low values",0.985
same,normalized growth,"S. cerevisiae deletion strains, locus YLR418C, strain cdc73, hits give low values",1.01
same,normalized growth,"S. cerevisiae deletion strains, locus YML016C, strain PPZ1, hits give low values",0.999
same,normalized growth,"S. cerevisiae deletion strains, locus YML032C, strain rad52, hits give low values",1.04
same,normalized growth,"S. cerevisiae deletion strains, locus YML120C, strain ndi1, hits give low values",0.998
same,normalized growth,"S. cerevisiae deletion strains, locus YML124C, strain tub3, hits give low values",0.992
same,normalized growth,"S. cerevisiae deletion strains, locus YMR058W, strain fet3, hits give low values",0.999
same,normalized growth,"S. cerevisiae deletion strains, locus YMR078C, strain ctf18, hits give low values",1.01
same,normalized growth,"S. cerevisiae deletion strains, locus YMR125W, strain sto1, hits give low values",0.973
same,normalized growth,"S. cerevisiae deletion strains, locus YMR129W, hits give low values",0.986
same,normalized growth,"S. cerevisiae deletion strains, locus YMR205C, strain PFK2, hits give low values",1.01
same,normalized growth,"S. cerevisiae deletion strains, locus YMR223W, strain ubp8, hits give low values",1.03
same,normalized growth,"S. cerevisiae deletion strains, locus YMR231W, strain pep5, hits give low values",0.984
same,normalized growth,"S. cerevisiae deletion strains, locus YMR263W, strain SAP30, hits give low values",1
same,normalized growth,"S. cerevisiae deletion strains, locus YMR307W, strain GAS1, hits give low values",1.03
same,normalized growth,"S. cerevisiae deletion strains, locus YNL067W, strain RPL9B, hits give low values",1
same,normalized growth,"S. cerevisiae deletion strains, locus YNL071W, strain lat1, hits give low values",0.99
same,normalized growth,"S. cerevisiae deletion strains, locus YNL128W, strain TEP1, hits give low values",1
same,normalized growth,"S. cerevisiae deletion strains, locus YNL153C, strain GIM3, hits give low values",0.998
same,normalized growth,"S. cerevisiae deletion strains, locus YNL183C, strain NPR1, hits give low values",0.84
same,normalized growth,"S. cerevisiae deletion strains, locus YNL209W, strain ssb2, hits give low values",0.981
same,normalized growth,"S. cerevisiae deletion strains, locus YNL233W, strain BNI4, hits give low values",1.01
same,normalized growth,"S. cerevisiae deletion strains, locus YNL248C, strain rpa49, hits give low values",0.992
same,normalized growth,"S. cerevisiae deletion strains, locus YNL250W, strain rad50, hits give low values",0.97
same,normalized growth,"S. cerevisiae deletion strains, locus YNL271C, strain bni1, hits give low values",0.945
same,normalized growth,"S. cerevisiae deletion strains, locus YNL298W, strain CLA4, hits give low values",0.977
same,normalized growth,"S. cerevisiae deletion strains, locus YNL307C, strain MCK1, hits give low values",1.02
same,normalized growth,"S. cerevisiae deletion strains, locus YNL322C, strain KRE1 (second series), hits give low values",0.972
same,normalized growth,"S. cerevisiae deletion strains, locus YNL322C, strain KRE1, hits give low values",0.99
same,normalized growth,"S. cerevisiae deletion strains, locus YNR049C, strain mso1, hits give low values",0.98
same,normalized growth,"S. cerevisiae deletion strains, locus YNR052C, strain pop2, hits give low values",1.02
same,normalized growth,"S. cerevisiae deletion strains, locus YOL006C, strain TOP1, hits give low values",1.04
same,normalized growth,"S. cerevisiae deletion strains, locus YOL012C, strain htz1",0.943
same,normalized growth,"S. cerevisiae deletion strains, locus YOL147C, strain pex11, hits give low values",1
same,normalized growth,"S. cerevisiae deletion strains, locus YOR001W, strain rrp6, hits give low values",0.999
same,normalized growth,"S. cerevisiae deletion strains, locus YOR061W, strain CKA2, hits give low values",1.01
same,normalized growth,"S. cerevisiae deletion strains, locus YOR069W, strain VPS5, hits give low values",0.993
same,normalized growth,"S. cerevisiae deletion strains, locus YOR070C, strain gyp1, hits give low values",0.994
same,normalized growth,"S. cerevisiae deletion strains, locus YOR080W, strain dia2, hits give low values",1
same,normalized growth,"S. cerevisiae deletion strains, locus YOR083W, strain WHI5, hits give low values",1.01
same,normalized growth,"S. cerevisiae deletion strains, locus YOR106W, strain vam3, hits give low values",1.01
same,normalized growth,"S. cerevisiae deletion strains, locus YOR136W, strain idh2, hits give low values",1.03
same,normalized growth,"S. cerevisiae deletion strains, locus YOR144C, strain elg1, hits give low values",1
same,normalized growth,"S. cerevisiae deletion strains, locus YOR184W, strain ser1, hits give low values",1.04
same,normalized growth,"S. cerevisiae deletion strains, locus YOR231W, strain MKK1, hits give low values",0.885
same,normalized growth,"S. cerevisiae deletion strains, locus YOR265W, strain rbl2, hits give low values",0.997
same,normalized growth,"S. cerevisiae deletion strains, locus YOR270C, strain vph1, hits give low values",1.02
same,normalized growth,"S. cerevisiae deletion strains, locus YOR290C, strain snf2, hits give low values",1.01
same,normalized growth,"S. cerevisiae deletion strains, locus YOR316C, strain cot1, hits give low values",1
same,normalized growth,"S. cerevisiae deletion strains, locus YPL051W, strain arl3, hits give low values",0.986
same,normalized growth,"S. cerevisiae deletion strains, locus YPL055C, strain LGE1, hits give low values",1.01
same,normalized growth,"S. cerevisiae deletion strains, locus YPL078C, strain atp4, hits give low values",0.992
same,normalized growth,"S. cerevisiae deletion strains, locus YPL106C, strain sse1, hits give low values",0.982
same,normalized growth,"S. cerevisiae deletion strains, locus YPL240C, strain hsp82, hits give low values",1
same,normalized growth,"S. cerevisiae deletion strains, locus YPL241C, strain CIN2, hits give low values",0.997
same,normalized growth,"S. cerevisiae deletion strains, locus YPL256C, strain CLN2, hits give low values",0.824 (active)
same,normalized growth,"S. cerevisiae deletion strains, locus YPR119W, strain clb2, hits give low values",0.987
same,normalized growth,"S. cerevisiae deletion strains, locus YPR141C, strain kar3, hits give low values",0.968
same,normalized growth,"S. cerevisiae deletion strains, locus YPR163C, strain tif3, hits give low values",1.01
same,normalized growth,"S. cerevisiae deletion strains, locus YPR167C, strain met16, hits give low values",1
same,normalized growth,"S. cerevisiae deletion strains, strain wtn01, hits give low values",1.01
same,normalized growth,"S. cerevisiae strains, strain wild type, hits give low values",1
